“And” between values parts separate entries of the source, which are not always exact repeats. Equal values may be shown once. Records with an inconclusive call do not appear. The source made the active and inactive calls. Cut-off read from the data, not from the text of the source, unless noted: active = inhibition above about 80%; inactive = the rest.
Legend:
[1] = hESC survival regulators, cell-based (AID 493140; call rule not given here;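 note: cells exposed to compounds for four days before counting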); conditions: human embryonic stem cell survival screen; stronger effect = higher value
[2] = liver-stage malaria parasite growth inhibition, primary screen, cell-based, HepG2, luciferase luminescence, HepG2 viability (AID 624349; in the data active = parasite load remaining mostly below about 12%, no sharp cut-off; inactive = mostly above about 10%;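 note: 100% = mean of DMSO negative control wells on the same plate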); conditions: P. berghei liver stage in HepG2, luciferase luminescence, concentration not given here; parasite load remaining: stronger effect = lower value; viability: measured here: HepG2 viability without parasites
[3] = sensitizers of A549 cells to miR-34 induction, primary screen, imaging, A549 dox-inducible miR-34, nuclei and caspase counts (AID 1347080;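 active = compounds whose cell count with miR-34 switched on is under 0.7 times the count with it off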); conditions: A549 miR-34 inducible, Hoechst nuclei count, 48 h
[4] = survival rescue of mitochondrial mutant cells in low glucose, primary screen, MELAS cybrids, Rieske KO mouse fibroblasts, CellTiter-Glo (AID 1508586;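 active = mean z-score across replicates of 1.96 or higher in either the MELAS or the Rieske mutant cell line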;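 note: z relative to plate mean and SD of compound and empty wells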)
[5] = LFS_MB_P medulloblastoma growth inhibition, cell-based, chromothripsis tumors, cisplatin or BGB combos (AID 1671449); conditions: LFS_MB_P medulloblastoma cells;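 note: cells exposed for 96 hours; 0% = vehicle DMSO and 100% = killing by high DMSO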
[6] = HDN33 neuroblastoma growth inhibition, cell-based, chromothripsis tumors, cisplatin or BGB combos (AID 1671450); conditions: HDN33 neuroblastoma cells, stronger effect = higher value;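 note: cells exposed to compound for four days; 0% = vehicle DMSO and 100% = cell killing by high DMSO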
[7] = ICB984 medulloblastoma cell growth inhibition, synergistic combos for chromothripsis tumors, cisplatin or BGB combos (AID 1671451; call rule not given here;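 note: cells exposed for 96 hours before readout; 0% = vehicle DMSO and 100% = killing by high DMSO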); conditions: ICB984 medulloblastoma cells, drug combinations, stronger effect = higher value
[8] = LFS_MB_1R medulloblastoma cell growth inhibition, synergistic combos for chromothripsis tumors, cisplatin or BGB combos (AID 1671452); conditions: LFS_MB_1R medulloblastoma cells, stronger effect = higher value;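 note: cells exposed for 96 hours before readout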
[9] = HTB85 osteosarcoma cell growth inhibition, synergistic combos for chromothripsis tumors, BGB or cisplatin IC20 combos (AID 1671453); conditions: HTB85 osteosarcoma cells, drug combinations, stronger effect = higher value;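 note: cells exposed for 96 hours before readout; 0% = vehicle DMSO and 100% = high DMSO killing control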
[10] = CRL2098 osteosarcoma cell growth inhibition, synergistic combos for chromothripsis tumors, BGB or cisplatin IC20 combos (AID 1671454); conditions: CRL2098 osteosarcoma cells, drug combinations, stronger effect = higher value;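 note: cells exposed for 96 h before readout; 0% = vehicle DMSO and 100% = killing by high DMSO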
[11] = HD-MB03 medulloblastoma cell growth inhibition, synergistic combos for chromothripsis tumors, BGB or cisplatin IC20 combos (AID 1671455; in the data active = inhibition above about 83%;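 note: 0% = vehicle DMSO and 100% = high DMSO as cytotoxic control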); conditions: HD-MB03 medulloblastoma cells, stronger effect = higher value
[12] = UWB1.289 ovarian carcinoma cell growth inhibition, synergistic combos for chromothripsis tumors, BGB or cisplatin combos (AID 1671456); conditions: UWB1.289 ovarian carcinoma cells, stronger effect = higher value;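 note: cells exposed to compound for four days; 0% = vehicle DMSO and 100% = killing by high DMSO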
[13] = LFS_MB_2R medulloblastoma cell growth inhibition, synergistic combos for chromothripsis tumors, cisplatin combos (AID 1671457); conditions: LFS_MB_2R medulloblastoma cells, stronger effect = higher value;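 note: cells exposed to compound for four days before readout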
[14] = MDA-MB-436 breast carcinoma cell growth inhibition, synergistic combos for chromothripsis tumors, BGB or cisplatin combos (AID 1671458; call rule not given here;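 note: cells exposed for 96 hours; 0% = vehicle DMSO and 100% = killing by high DMSO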); conditions: MDA-MB-436 breast carcinoma growth inhibition, drug combinations, stronger effect = higher value
[15] = UWB1.289_BRCA1 ovarian cancer growth, cell-based, BGB or cisplatin combinations (AID 1671459); conditions: UWB1.289 BRCA1 ovarian carcinoma, drug combinations, stronger effect = higher value
[16] = human astrocyte viability loss, single and combined drugs, cytotoxicity control for chromothriptic childhood tumor combination screen, cell-based, BGB or cisplatin IC20 combos (AID 1671460); conditions: Human astrocytes, drug combinations, stronger effect = higher value;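 note: cells exposed to compounds for 96 hours before viability readout; 0% = vehicle and 100% = killing control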
[17] = growth inhibition of BT084 medulloblastoma cells, cell-based, ICGC_MB145, cisplatin and BGB IC40 combos (AID 1671461); conditions: drug combinations, stronger effect = higher value;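 note: cells exposed to drugs for 96 hours; 0% = vehicle DMSO and 100% = high DMSO full killing control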
[18] = growth inhibition of RCMB18 medulloblastoma cells, cell-based, cisplatin and BGB IC40 combos (AID 1671462); conditions: stronger effect = higher value;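 note: cells exposed to compound for four days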
[19] = growth inhibition of CRL1545 osteosarcoma cells, cell-based, cisplatin and BGB IC20 combos (AID 1671464); conditions: stronger effect = higher value;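 note: cells exposed to compound for 96 hours before readout; 0% = vehicle DMSO and 100% = high DMSO killing control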
[20] = target: NAD(+) hydrolase SARM1 (Homo sapiens) (UniProt Q6SZW1); assay: SARM1 TIR NADase inhibitors, cell lysate, NAD-Glo luminescence (AID 1508614;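 active = compound whose remaining NAD level is above about 45 nM, limit read from the data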;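 note: higher remaining NAD means stronger inhibition of SARM1 NADase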); conditions: SAM-TIR HEK293T lysate NADase, at 1 µM, stronger effect = higher value
[21] = target: Mitogen-activated protein kinase 7 (Homo sapiens) (UniProt Q13164); assay: ERK5 transactivation activators in reporter cells, primary screen, cell-based, HTS (AID 1508626;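 active = luciferase signal above three times the same-plate solvent-only control wells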;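 note: luciferase driven by Gal4-ERK5 fusion binding five Gal4 sites before minimal TATA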); conditions: HeLa Gal4-ERK5 transactivation, 18 h, at 5 µM, stronger effect = higher value
[22] = viability rescue of complex I mutant cybrids, primary screen, cell-based, galactose medium, ATP luminescence (AID 1645843;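 active = z-score of at least 1.8 in each of two replicates, scored against plate mean and spread of sample wells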;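 note: positive z means more ATP and so rescue of galactose-driven cybrid death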); conditions: complex I mutant cybrid cells, 72 h, stronger effect = higher value
[23] = target: ATP-dependent translocase ABCB1 (Homo sapiens) (UniProt P08183); assay: MDR1 (ABCB1) efflux transporter inhibition, cell-based (AID 377; in the data active = fluorescence slope change above about 50%); conditions: MDR1-expressing cells, fluorescent substrate accumulation slope; stronger effect = higher value; concentration not given here
[24] = tested on: Hepatitis C virus NS3 helicase; assay: HCV NS3 helicase inhibitors, primary screen, biochemical, fluorescence polarization, LOPAC1280 library (AID 687035; in the data active = inhibition above about 37%); conditions: Purified HCV NS3 helicase, Cy5-dT15 ssDNA binding fluorescence polarization; stronger effect = higher value; concentration not given here
[25] = Cy5 fluorescence quenching or enhancement artefacts, artefact control for HCV NS3 helicase inhibitor project, biochemical, LOPAC1280 (AID 687037; call rule not given here); conditions: Cy5-DNA-NS3h complex fluorescence interference counterscreen
[26] = phospholipid biosynthesis inhibitors in animal cells, primary screen, cell-based, LOPAC library, screen 4 (AID 1347384; call rule not given here); conditions: phospholipid biosynthesis inhibition screen, at 10 µM
[27] = stronger effect = lower value, cell number ratio, induced over uninduced
[28] = measured here: relative caspase fold change +Dox/-Dox
[29] = measured here: total cells with miR-34 induction, stronger effect = lower value
[30] = measured here: total cells without miR-34 induction
[31] = MELAS cybrid survival, CellTiter-Glo 48 h, stronger effect = higher value
[32] = Rieske KO mouse fibroblast survival, CellTiter-Glo 72 h
[33] = measured here: combination with BGB IC40, at 0.05 µM
[34] = measured here: with BGB IC20 combination, at 0.5 µM
[35] = measured here: with cisplatin IC20 combination, at 0.5 µM
[36] = measured here: combination with cisplatin, at 0.5 µM
[37] = measured here: combination with cisplatin, at 5 µM

NAD(+) hydrolase SARM1 (Homo sapiens), sequence (Q6SZW1 whole entry, looked up, the tested form may be a part): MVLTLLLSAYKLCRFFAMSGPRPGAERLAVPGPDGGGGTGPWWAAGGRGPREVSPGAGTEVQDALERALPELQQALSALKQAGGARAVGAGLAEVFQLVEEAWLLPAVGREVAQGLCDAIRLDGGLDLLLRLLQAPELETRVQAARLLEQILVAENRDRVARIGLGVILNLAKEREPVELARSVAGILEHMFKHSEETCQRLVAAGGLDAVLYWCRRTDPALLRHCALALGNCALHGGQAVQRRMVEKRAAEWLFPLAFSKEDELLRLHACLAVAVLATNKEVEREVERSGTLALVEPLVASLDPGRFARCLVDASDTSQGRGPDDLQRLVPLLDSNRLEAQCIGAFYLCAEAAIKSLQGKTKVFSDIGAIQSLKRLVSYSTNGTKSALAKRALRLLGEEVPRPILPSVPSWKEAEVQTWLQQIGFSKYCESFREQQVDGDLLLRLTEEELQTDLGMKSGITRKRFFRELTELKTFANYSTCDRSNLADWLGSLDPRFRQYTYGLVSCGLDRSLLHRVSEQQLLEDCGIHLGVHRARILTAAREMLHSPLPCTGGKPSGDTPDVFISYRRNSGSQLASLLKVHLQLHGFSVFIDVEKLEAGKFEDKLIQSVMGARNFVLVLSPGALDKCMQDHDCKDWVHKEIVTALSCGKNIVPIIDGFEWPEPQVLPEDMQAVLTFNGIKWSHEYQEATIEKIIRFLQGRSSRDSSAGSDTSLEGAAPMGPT
ATP-dependent translocase ABCB1 (Homo sapiens), sequence (P08183 whole entry, looked up): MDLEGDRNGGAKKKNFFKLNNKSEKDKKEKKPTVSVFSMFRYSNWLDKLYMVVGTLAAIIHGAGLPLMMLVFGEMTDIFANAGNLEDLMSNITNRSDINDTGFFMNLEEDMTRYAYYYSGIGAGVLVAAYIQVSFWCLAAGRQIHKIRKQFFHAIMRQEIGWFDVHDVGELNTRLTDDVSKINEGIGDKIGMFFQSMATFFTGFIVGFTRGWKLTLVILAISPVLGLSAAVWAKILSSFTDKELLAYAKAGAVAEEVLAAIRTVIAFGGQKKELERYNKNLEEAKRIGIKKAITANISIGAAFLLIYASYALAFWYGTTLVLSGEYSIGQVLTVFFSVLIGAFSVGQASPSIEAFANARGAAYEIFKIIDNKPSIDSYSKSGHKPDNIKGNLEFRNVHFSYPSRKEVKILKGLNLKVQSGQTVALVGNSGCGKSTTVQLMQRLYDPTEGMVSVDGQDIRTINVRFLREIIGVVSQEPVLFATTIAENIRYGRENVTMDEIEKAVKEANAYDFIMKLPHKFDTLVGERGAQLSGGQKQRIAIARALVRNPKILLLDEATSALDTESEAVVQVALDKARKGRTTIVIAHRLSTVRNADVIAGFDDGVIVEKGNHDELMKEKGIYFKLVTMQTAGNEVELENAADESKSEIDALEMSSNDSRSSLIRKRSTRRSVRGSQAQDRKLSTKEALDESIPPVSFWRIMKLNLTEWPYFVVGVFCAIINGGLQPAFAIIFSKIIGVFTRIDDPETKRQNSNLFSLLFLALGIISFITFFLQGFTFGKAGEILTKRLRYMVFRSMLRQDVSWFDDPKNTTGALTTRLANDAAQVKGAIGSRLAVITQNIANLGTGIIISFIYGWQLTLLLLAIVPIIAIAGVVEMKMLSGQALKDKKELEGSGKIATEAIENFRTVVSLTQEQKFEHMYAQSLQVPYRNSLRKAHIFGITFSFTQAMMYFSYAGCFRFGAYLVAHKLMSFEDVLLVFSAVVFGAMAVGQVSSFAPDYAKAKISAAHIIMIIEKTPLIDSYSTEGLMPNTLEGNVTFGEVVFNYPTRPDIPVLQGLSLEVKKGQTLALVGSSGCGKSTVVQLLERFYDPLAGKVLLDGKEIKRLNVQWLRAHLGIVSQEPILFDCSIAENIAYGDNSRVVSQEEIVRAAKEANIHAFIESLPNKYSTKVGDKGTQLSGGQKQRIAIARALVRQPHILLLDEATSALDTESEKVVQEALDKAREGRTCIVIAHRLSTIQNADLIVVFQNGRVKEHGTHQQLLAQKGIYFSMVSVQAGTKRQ
Mitogen-activated protein kinase 7 (Homo sapiens), sequence (Q13164 whole entry, looked up, the tested form may be a part): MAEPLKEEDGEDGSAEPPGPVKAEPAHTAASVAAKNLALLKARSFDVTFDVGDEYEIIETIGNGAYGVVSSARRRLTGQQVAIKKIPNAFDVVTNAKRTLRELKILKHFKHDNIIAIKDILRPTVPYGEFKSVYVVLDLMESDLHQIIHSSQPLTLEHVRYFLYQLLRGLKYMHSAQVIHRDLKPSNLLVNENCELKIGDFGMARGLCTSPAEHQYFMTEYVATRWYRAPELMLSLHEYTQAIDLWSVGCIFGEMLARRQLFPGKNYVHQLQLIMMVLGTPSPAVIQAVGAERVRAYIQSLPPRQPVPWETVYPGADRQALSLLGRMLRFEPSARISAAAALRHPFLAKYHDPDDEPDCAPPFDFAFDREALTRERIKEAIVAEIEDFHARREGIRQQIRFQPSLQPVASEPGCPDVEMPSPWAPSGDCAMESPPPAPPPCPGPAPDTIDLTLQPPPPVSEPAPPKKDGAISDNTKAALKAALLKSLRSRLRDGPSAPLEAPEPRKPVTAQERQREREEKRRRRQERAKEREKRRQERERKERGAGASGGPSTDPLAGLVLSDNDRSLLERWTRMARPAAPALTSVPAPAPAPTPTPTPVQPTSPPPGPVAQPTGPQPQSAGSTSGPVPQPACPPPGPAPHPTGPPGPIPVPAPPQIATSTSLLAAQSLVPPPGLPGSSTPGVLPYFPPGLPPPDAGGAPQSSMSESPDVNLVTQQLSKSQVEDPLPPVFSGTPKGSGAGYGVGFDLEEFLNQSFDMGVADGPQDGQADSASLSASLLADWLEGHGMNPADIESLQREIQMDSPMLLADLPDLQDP

Nc1nc2n[nH]nc2c(=O)[nH]1
survival [1]: 1.83 (inactive) | parasite load remaining [2]: 236% (inactive) and 549% (inactive) | viability [2]: 41.1% and 96.1% | fold change [3, 27]: 0.89 (inactive) and 0.844 (inactive) | fold change [3, 28]: 1.24 and 2.05 | cell count [3, 29]: 3000 and 5470 | cell count [3, 30]: 3360 and 6490 | z-score [4, 31]: -0.244 (inactive) and -0.54 (inactive) | z-score [4, 32]: -0.138 and -0.665 | inhibition ([5]; at 0.5 µM, stronger effect = higher value): -21.3% (inactive) | inhibition ([5]; measured here: combination with BGB IC20, at 0.005 µM): -4.53% | inhibition ([5]; measured here: combination with BGB IC40, at 0.005 µM): -37% | inhibition [5, 33]: -34.6% | inhibition ([5]; measured here: combination with cisplatin, at 0.5 µM, stronger effect = higher value): -31.1% | inhibition ([5]; measured here: combination with cisplatin, at 5 µM, stronger effect = higher value): 8.39% | inhibition ([6]; BGB combo, at 5 µM): 20.7% | inhibition ([6]; at 0.5 µM): -10.2% (inactive) | inhibition ([6]; cisplatin combo, at 5 µM): 6.45% | inhibition [6, 34]: -12.8% | inhibition [6, 35]: -5.82% | inhibition ([6]; single agent, at 5 µM): 42.1% | inhibition ([7]; BGB IC20 combo, at 0.005 µM): -1.82% | inhibition ([7]; BGB IC40 combo, at 0.005 µM): -9.06% | inhibition ([7]; BGB IC40 combo, at 0.05 µM): 29.3% | inhibition ([7]; at 0.5 µM): -25% (inactive) | inhibition ([7]; cisplatin combo, at 0.05 µM): 27.3% | inhibition ([7]; cisplatin combo, at 0.5 µM): -32.9% | inhibition ([7]; cisplatin combo, at 5 µM): -42% | inhibition ([7]; measured here: 5 uM single agent, at 5 µM): -12.8% | inhibition ([8]; at 0.5 µM): -9.31% (inactive) | inhibition [8, 33]: -15.8% | inhibition [8, 36]: -8.27% | inhibition [8, 37]: 12.9% | inhibition ([9]; at 0.5 µM): -22.9% (inactive) | inhibition ([9]; measured here: with BGB IC20, at 0.5 µM): -34.4% | inhibition ([9]; measured here: with BGB IC20, at 5 µM): 1.91% | inhibition ([9]; measured here: with cisplatin IC20, at 0.5 µM): -27.1% | inhibition ([9]; measured here: with cisplatin IC20, at 5 µM): -19.1% | inhibition ([9]; single agent, at 5 µM): 1.86% | inhibition ([10]; at 0.5 µM): -27.1% (inactive) | inhibition ([10]; measured here: combination with BGB at IC20, at 0.5 µM): -20.7% | inhibition ([10]; measured here: combination with cisplatin at IC20, at 0.5 µM): -21.9% | inhibition ([11]; at 0.5 µM): 19.3% (inactive) | inhibition ([11]; measured here: combo with BGB at IC20, at 0.5 µM): 16.1% | inhibition ([11]; measured here: combo with cisplatin at IC20, at 0.5 µM): 19.7% | inhibition ([12]; at 0.5 µM): 32.6% (inactive) | inhibition ([12]; measured here: inhibition with BGB combination, at 0.05 µM): -18.7% | inhibition ([12]; measured here: inhibition with cisplatin combination, at 0.05 µM): 7.62% | inhibition ([13]; at 0.5 µM): -9.15% (inactive) | inhibition [13, 36]: -13.8% | inhibition [13, 37]: -35.4% | inhibition ([14]; at 0.5 µM): -11.4% (inactive) | inhibition ([14]; measured here: BGB combination, at 0.5 µM): -12.2% | inhibition ([14]; measured here: BGB combination, at 5 µM): -5.12% | inhibition ([14]; measured here: cisplatin combination, at 0.5 µM): -17.5% | inhibition ([14]; measured here: cisplatin combination, at 5 µM): 11.7% | inhibition ([15]; BGB combination, concentration series, at 5 µM): 85.1% | inhibition ([15]; at 0.5 µM): 38.3% (inactive) | inhibition ([15]; cisplatin combination, concentration series, at 5 µM): 92.1% | inhibition ([16]; at 0.5 µM): 3.68% (inactive) | inhibition ([16]; measured here: combo with BGB IC20, at 0.5 µM): 0.254% | inhibition ([16]; measured here: combo with cisplatin IC20, at 0.5 µM): 6.71% | inhibition ([17]; at 0.5 µM): -32% (inactive) | inhibition ([17]; cisplatin combination, at 0.5 µM): -3.22% | inhibition ([17]; cisplatin combination, at 5 µM): 22.6% | inhibition ([17]; measured here: BGB IC40 combination 0.05 uM, at 0.05 µM): -14% | inhibition ([17]; single agent, at 5 µM): 6.12% | inhibition ([18]; at 0.5 µM): -14.7% (inactive) | inhibition ([18]; cisplatin combo, at 5 µM): 33.1% | inhibition ([18]; measured here: BGB IC40 combination, at 0.05 µM): -43.3% | inhibition [18, 36]: 3.47% | inhibition ([18]; single agent, at 5 µM): 22.1% | inhibition ([19]; at 0.5 µM): -20.1% (inactive) | inhibition [19, 34]: -2.71% | inhibition [19, 35]: -31.6% | inhibition ([19]; single agent, at 0.05 µM): -28.1% | inhibition ([19]; single agent, at 5 µM): 32.5%

CC[C@H](C)[C@H]1O[C@]2(CC[C@@H]1C)C[C@@H]1C[C@@H](C/C=C(\C)[C@@H](O[C@H]3C[C@H](OC)[C@@H](O[C@H]4C[C@H](OC)[C@@H](O)[C@H](C)O4)[C@H](C)O3)[C@@H](C)/C=C/C=C3\CO[C@@H]4[C@H](O)C(C)=C[C@@H](C(=O)O1)[C@]34O)O2
parasite load remaining [2]: 26.5% (inactive) and 28.8% (inactive) | viability [2]: 44.6% and 96.5% | fold change [3, 27]: 0.862 (inactive) and 0.935 (inactive) | fold change [3, 28]: 0.479 and 1.24 | cell count [3, 29]: 6180 and 7180 | cell count [3, 30]: 7170 and 7680 | z-score [4, 31]: -1.97 (inactive) and -0.0039 (inactive) | z-score [4, 32]: 0.878 and -0.186 | remaining NAD [20]: 10 nM (inactive) | luciferase signal [21]: 44 AU (inactive) | z-score [22]: -1.77 (inactive)

O=C(O)C=Cc1ccc(Cn2ccnc2)cc1
fold change [3, 27]: 0.955 (inactive) and 0.883 (inactive) and 0.902 (inactive) | fold change [3, 28]: 1.3 and 1.43 and 0.779 | cell count [3, 29]: 9560 and 7820 and 10000 | cell count [3, 30]: 10000 and 8860 and 11100 | z-score [4, 31]: -0.304 (inactive) and -0.385 (inactive) | z-score [4, 32]: 0.761 and 0.973 | z-score [22]: 0.575 (inactive)

CCN(CC)CCOc1ccc(/C(=C(/Cl)c2ccccc2)c2ccccc2)cc1
fluorescence slope change [23]: 69.8% (active) | survival [1]: 1.25 (inactive) | parasite load remaining [2]: 5.86% (inactive) and 13.7% (inactive) and 1.37% (inactive) | viability [2]: 83.4% and 76% and 71% | fold change [3, 27]: 0.802 (inactive) and 0.892 (inactive) | fold change [3, 28]: 1.39 and 1.34 | cell count [3, 29]: 7010 and 7690 | cell count [3, 30]: 8740 and 8620 | z-score [4, 31]: -1.93 (inactive) and -1.91 (inactive) | z-score [4, 32]: -0.316 and -1.39 | z-score [22]: -2.19 (inactive)

Cc1nn(-c2ccccc2)c(C)c1C=NN1CCN(Cc2ccccc2)CC1
inhibition [24]: -4% (inactive) | fluorescence ratio (interference) [25]: 1 (inactive) | fold change [3, 27]: 0.991 (inactive) and 0.89 (inactive) | fold change [3, 28]: 1.98 and 0.283 | cell count [3, 29]: 8530 and 7580 | cell count [3, 30]: 8610 and 8510 | outcome [26]: inactive | z-score [4, 31]: 1.46 (inactive) | z-score [4, 32]: -0.978 | z-score [22]: -0.13 (inactive)

— PubChem BioAssay
